Pf Dd2 growth = P. falciparum Dd2 growth inhibitors, primary screen, SYBR Green fluorescence, single dose replicates. 72 h; active compounds read low. activity change, % at 10 µM. 2.3% of 94,000 active. AID 1159554, 2015; in the data active = activity change below about -80%; inconclusive = no clear call, values can overlap the other calls
C diff HTS = C. difficile growth inhibitors, primary screen, HTS; Clostridium difficile clinical isolate growth, OD600, 24 h; active compounds read low; growth activity, negative = inhibition, % at 16 µg/mL (by protocol); 0.25% of 86,000 active; AID 1259249, 2017;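 active = mean growth activity at or below -80% and every replicate also at or below -80%; inconclusive = mean at or below -80% but some replicate above -80%; inactive = mean growth activity above -80%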
T cruzi growth-1 = T. cruzi intracellular proliferation inhibitors, primary screen, cell-based, beta-gal Tulahuen parasites, NIH3T3 host, luminescence. T. cruzi beta-gal in NIH3T3, GalScreen luminescence, 90 h. inhibition, % at 8.34 µM. 5.9% of 77,000 active;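 active = mean inhibition above about 93%, with at least 55% of replicates each passing it, limit read from the data, passing the limit was not always enough; inconclusive = only one of those two conditions holds; inactive = neither condition holds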
T cruzi growth-2 = T. cruzi intracellular proliferation inhibitors, confirmation, cell-based, NIH3T3 host, beta-gal parasite, luminescence, cherry-pick; shares compounds with T cruzi growth-1; T. cruzi beta-gal in NIH3T3, GalScreen luminescence, 90 h; inhibition, % at 8.35 µM; 72% of 5,600 active; AID 651739, 2012;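 active = mean replicate inhibition above about 95% and at least 55% of replicates individually reaching it, limit read from the data; inconclusive = only one of the two criteria is met; inactive = neither criterion is met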
T cruzi growth-3 = inhibitors of intracellular T. cruzi replication, confirmation, NIH3T3 host cells, beta-gal parasites, cherry-pick, set 2 | 21% of 5,600 active | inhibition, % at 2.09 µM | T. cruzi beta-gal in NIH3T3, GalScreen luminescence, 90 h | shares compounds with T cruzi growth-1;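 active = mean inhibition above about 95%, with at least 55% of replicates also reaching it, limit read from the data; inconclusive = meets just one of the two conditions; inactive = meets neither condition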
NIH3T3 tox = cytotoxicity in mouse NIH/3T3 fibroblasts, confirmation, cytotoxicity control for T. cruzi proliferation inhibitor project, cell-based, cherry-pick, single point; shares compounds with T cruzi growth-1; NIH/3T3 viability, CellTiter-Glo ATP luminescence, 90 h; cytotoxicity (signal decrease), % at 8.35 µM; 14% of 5,600 active;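 active = mean signal decrease across replicates above about 35% based on untreated-well scatter, with enough replicates individually passing, limit read from the data; inconclusive = no rule stated though some were filed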
3T3 cytotox 2 = NIH/3T3 fibroblast cytotoxicity, confirmation, cytotoxicity control, cell-based, cherry-pick, single point, set 2; inhibition, % at 24.9 µM; shares compounds with T cruzi growth-1; AID 651744, 2012; 56% of 5,600 active; NIH/3T3 viability, CellTiter-Glo ATP luminescence, 90 h;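 active = mean loss of cell viability signal at or above a set limit, and enough replicates individually reaching it; inconclusive = meets only the mean limit or only the replicate share; inactive = meets neither condition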
Numbers stand for hits. Only some compounds are listed: those with a hit (about 6.7% of all), similar ones and a draw of the others.

Results for CO[C@H]1CN(C)C(=O)c2cc(NC(=O)Nc3ccccc3)ccc2OC[C@H](C)N(C(=O)CN(C)C)C[C@@H]1C ?
Pf Dd2 growth: inactive; C diff HTS: inactive; T cruzi growth-1: inactive

What do the screens show for `COc1ccc(CN(C)C[C@H]2OCCCC[C@@H](C)Oc3ccc(NC(=O)Nc4ccc5c(c4)OCO5)cc3C(=O)N([C@H](C)CO)C[C@@H]2C)cc1`?
Pf Dd2 growth: inactive; T cruzi growth-1: inactive

What do the screens show for `C[C@@H]1CN([C@H](C)CO)C(=O)c2ccccc2-c2ccccc2CO[C@@H]1CN(C)Cc1ccc(C(=O)O)cc1`?
Pf Dd2 growth: inactive; T cruzi growth-1: inactive

What do the screens show for `C[C@@H]1CN([C@@H](C)CO)C(=O)Cc2cc(NC(=O)Nc3ccccc3)ccc2O[C@H]1CN(C)Cc1ccc(Cl)c(Cl)c1`?
Pf Dd2 growth: inactive; C diff HTS: inactive; T cruzi growth-1: inactive

Results for C[C@@H]1CN([C@H](C)CO)C(=O)Cc2cc(NC(=O)C3CC3)ccc2O[C@H]1CN(C)Cc1ccc(C(F)(F)F)cc1 ?
Pf Dd2 growth: inactive; C diff HTS: inactive; T cruzi growth-1: inactive

Results for CS(=O)(=O)Nc1ccc2c(c1)[C@H]1C[C@H](CC(=O)NCc3ccncc3)O[C@@H](CO)[C@H]1O2 ?
Pf Dd2 growth: inactive; C diff HTS: inactive; T cruzi growth-1: 102; T cruzi growth-2: inactive; T cruzi growth-3: inactive; NIH3T3 tox: inactive; 3T3 cytotox 2: inactive

How did Cc1noc(C)c1NC(=O)Nc1ccc2c(c1)C(=O)N([C@H](C)CO)C[C@H](C)[C@H](CN(C)S(=O)(=O)c1c(C)noc1C)OCCCC[C@@H](C)O2 do in these assays?
Pf Dd2 growth: inactive; C diff HTS: inactive; T cruzi growth-1: inactive

How did C[C@@H]1CN([C@H](C)CO)C(=O)Cc2cc(NS(=O)(=O)c3ccc(Cl)cc3)ccc2O[C@@H]1CN(C)C(=O)Nc1ccc2c(c1)OCO2 do in these assays?
Pf Dd2 growth: inactive; T cruzi growth-1: inactive

What do the screens show for `Cc1cccc(-c2ccc([C@@H]3[C@@H](CO)N4CCCCN(S(=O)(=O)c5ccccc5C)C[C@H]34)cc2)c1`?
Pf Dd2 growth: inactive; C diff HTS: inactive; T cruzi growth-1: inactive

How did COc1ccc(C(=O)Nc2ccc3c(c2)OC[C@@H](C)NC[C@H](C)[C@H](OC)CN(C)C3=O)cc1 do in these assays?
Pf Dd2 growth: inactive; C diff HTS: inactive; T cruzi growth-1: inactive

Results for COc1ccc2c3c(n(C)c2c1)[C@@H](CO)N(C(=O)CN(C)C)CC31CCN(Cc2cncnc2)CC1 ?
Pf Dd2 growth: inactive; C diff HTS: inactive

Results for C[C@@H]1CN([C@H](C)CO)C(=O)c2cccc(NC(=O)C3CCOCC3)c2O[C@H]1CN(C)C(=O)Nc1cccc2ccccc12 ?
Pf Dd2 growth: inactive; C diff HTS: inactive; T cruzi growth-1: 102.9; T cruzi growth-2: inactive; T cruzi growth-3: inactive; NIH3T3 tox: inactive; 3T3 cytotox 2: inconclusive

Results for C[C@@H]1CCCCO[C@H](CN(C)C(=O)Nc2ccc(C(F)(F)F)cc2)[C@@H](C)CN([C@H](C)CO)C(=O)c2cc(NC(=O)Nc3ccc(C(F)(F)F)cc3)ccc2O1 ?
Pf Dd2 growth: inactive; T cruzi growth-1: 103; T cruzi growth-2: 101; T cruzi growth-3: inconclusive; NIH3T3 tox: inactive; 3T3 cytotox 2: inactive

What do the screens show for `O=S(=O)(c1ccccc1)N1CCCCN2[C@H](C1)[C@H](c1ccc(C#Cc3cccnc3)cc1)[C@@H]2CO`?
Pf Dd2 growth: inactive; C diff HTS: inactive; T cruzi growth-1: 114; T cruzi growth-2: 105; T cruzi growth-3: inactive; NIH3T3 tox: inactive; 3T3 cytotox 2: 49

What do the screens show for `N#C[C@@H]1[C@@H](c2ccc(-c3cccc(F)c3)cc2)[C@H](CO)N1C(=O)NC1CCCC1`?
Pf Dd2 growth: inactive; C diff HTS: inactive; T cruzi growth-1: 97; T cruzi growth-2: 105; T cruzi growth-3: inactive; NIH3T3 tox: inactive; 3T3 cytotox 2: 38

Results for O=C(C1CC1)N1CCCCN2[C@@H](CO)[C@H](c3ccc(C#CC4(O)CCCC4)cc3)[C@@H]2C1 ?
Pf Dd2 growth: inactive; C diff HTS: inactive; T cruzi growth-1: inactive

Results for CN(C)C(=O)c1cccc(-c2ccc3c(c2)[C@@H]2[C@@H](CCN2C(=O)C2CC2)[C@@H](CO)N3)c1 ?
Pf Dd2 growth: inactive; C diff HTS: inactive; T cruzi growth-1: 106.2; T cruzi growth-2: 98.8; T cruzi growth-3: inactive; NIH3T3 tox: inactive; 3T3 cytotox 2: inactive

Results for C[C@@H]1CCCCO[C@@H](CN(C)S(=O)(=O)c2ccc(F)cc2)[C@H](C)CN([C@H](C)CO)C(=O)c2cc(NS(=O)(=O)c3ccc(Cl)cc3)ccc2O1 ?
Pf Dd2 growth: inactive; C diff HTS: inactive; T cruzi growth-1: inactive

Results for COc1ccc(CN(C)C[C@@H]2OCCCC[C@H](C)Oc3ccc(NS(=O)(=O)c4ccc(Cl)cc4)cc3C(=O)N([C@@H](C)CO)C[C@H]2C)cc1 ?
Pf Dd2 growth: inactive; C diff HTS: inactive; T cruzi growth-1: inconclusive; T cruzi growth-2: 100; T cruzi growth-3: inactive; NIH3T3 tox: inactive; 3T3 cytotox 2: 104

Results for CO[C@H]1CN(C)C(=O)c2ccc(NC(C)=O)cc2OC[C@@H](C)N(C(=O)c2ccccc2F)C[C@@H]1C ?
Pf Dd2 growth: inactive; C diff HTS: inactive; T cruzi growth-1: inactive

Results for COCC(=O)N(C)C[C@H]1[C@H](c2ccc(-c3cccnc3)cc2)[C@@H](CO)N1C(C)=O ?
Pf Dd2 growth: inactive; C diff HTS: inactive; T cruzi growth-1: inactive

How did CC(C)NC(=O)Nc1cccc2c1O[C@@H](CN(C)Cc1ccc(C(=O)O)cc1)[C@H](C)CN([C@H](C)CO)C2=O do in these assays?
Pf Dd2 growth: inactive; C diff HTS: inactive

How did COc1ccc(-c2ccc3c(c2)O[C@@H](CN(C)C(=O)c2ccccc2F)[C@@H](C)CN([C@@H](C)CO)S3(=O)=O)cc1 do in these assays?
Pf Dd2 growth: inactive; C diff HTS: inactive; T cruzi growth-1: inactive

Bioassay records as filed in PubChem.
